# Experimental data taken from PubChem BioAssay (NCATS).
# Records with an inconclusive call do not appear. Entries that show only a call come without a potency. The source made the active and inactive calls. The call rests on the fitted dose curve; in most records, active means well fitted curve in the direction sought with a large enough effect; inconclusive means small, poorly fitted or top-dose-only effect, or another doubt; inactive means no such curve, though single readings can be large; an effect the other way counts as inactive or inconclusive.
# How the values were obtained:
# [1] = qHTS of pediatric cancer cell lines to identify multiple opportunities for drug repurposing: Primary screen for U-2 OS cells (AID 1347096); settings: U-2 OS viability, CellTiter-Glo luminescence, 48 h; series mostly up to 92.7 µM; further: nearly all actives have a fitted effect of over 50% in size; further: potency means the concentration at half of the fitted maximal effect
# Method in brief: (§1)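 Cells (500-1,000/well) in growth media were settled 5 h at 37 degrees C, then given compounds for 48 h. Viability was read as CellTiter-Glo luminescence. Primary runs used MIPE at 11 points (0.78 nM-46 µM) and NPC at 8 points (0.59 nM-46 µM); follow-ups used 11 points.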
# [2] = qHTS of pediatric cancer cell lines to identify multiple opportunities for drug repurposing: Primary screen for Saos-2 cells (AID 1347097); settings: Saos-2 viability, CellTiter-Glo ATP luminescence, 48 h; further: potency means the concentration at half of the fitted maximal effect; nearly all actives have a fitted effect of over 40% in size
# Method in brief: (§2)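 Quantitative HTS format: each compound titrated (MIPE 11 points from 0.78 nM, NPC 8 points from 0.59 nM) onto cells plated 5 hours earlier. After 48 h at 37 degrees C, CellTiter-Glo luminescence was recorded.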
# [3] = qHTS of pediatric cancer cell lines to identify multiple opportunities for drug repurposing: Primary screen for SK-N-SH cells (AID 1347098); settings: SK-N-SH viability, CellTiter-Glo luminescence, 48 h; series mostly up to 115 µM; further: nearly all actives have a fitted effect of over 65% in size; further: potency means the concentration at half of the fitted maximal effect
# Method in brief: (§3)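 Cells (500-1,000/well) rested 5 h, then received compounds for 48 h; metabolically active cells were measured by CellTiter-Glo luminescence. Final concentrations spanned up to 46 µM (MIPE, 11-point) or 0.59 nM-46 µM (NPC, 8-point) in primary screens, 11-point in follow-ups.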
# [4] = qHTS of pediatric cancer cell lines to identify multiple opportunities for drug repurposing: Primary screen for NB1643 cells (AID 1347099); settings: NB1643 neuroblastoma viability, CellTiter-Glo luminescence, 48 h; series mostly up to 92.7 µM; further: nearly all actives have a fitted effect of over 50% in size; further: potency means the concentration at half of the fitted maximal effect
# Method in brief: as §2
# [5] = qHTS of pediatric cancer cell lines to identify multiple opportunities for drug repurposing: Primary screen for BT-12 cells (AID 1347101); settings: BT-12 viability, CellTiter-Glo luminescence, 48 h; series mostly up to 116 µM; further: nearly all actives have a fitted effect of over 25% in size; further: potency means the concentration at half of the fitted maximal effect
# Method in brief: as §3
# [6] = qHTS of pediatric cancer cell lines to identify multiple opportunities for drug repurposing: Primary screen for Rh18 cells (AID 1347102); settings: Rh18 rhabdomyosarcoma viability, CellTiter-Glo luminescence, 48 h; series mostly up to 92.7 µM; further: nearly all actives have a fitted effect of over 65% in size; further: potency means the concentration at half of the fitted maximal effect
# Method in brief: as §1
# [7] = qHTS of pediatric cancer cell lines to identify multiple opportunities for drug repurposing: Primary screen for OHS-50 cells (AID 1347103); settings: OHS-50 osteosarcoma viability, CellTiter-Glo luminescence, 48 h; series mostly up to 116 µM; further: nearly all actives have a fitted effect of over 40% in size; further: potency means the concentration at half of the fitted maximal effect
# Method in brief: as §3
# [8] = qHTS of pediatric cancer cell lines to identify multiple opportunities for drug repurposing: Primary screen for RD cells (AID 1347104); settings: RD rhabdomyosarcoma viability, CellTiter-Glo luminescence, 48 h; series mostly up to 92.7 µM; further: nearly all actives have a fitted effect of over 55% in size; further: potency means the concentration at half of the fitted maximal effect
# Method in brief: as §2
# [9] = qHTS of pediatric cancer cell lines to identify multiple opportunities for drug repurposing: Primary screen for MG 63 (6-TG R) cells (AID 1347105); settings: MG 63 (6-TG R) viability, CellTiter-Glo, 48 h; series mostly up to 92.7 µM; further: nearly all actives have a fitted effect of over 50% in size; further: potency means the concentration at half of the fitted maximal effect
# Method in brief: as §2
# [10] = qHTS of pediatric cancer cell lines to identify multiple opportunities for drug repurposing: Primary screen for LAN-5 cells (AID 1347100); settings: LAN-5 neuroblastoma viability, CellTiter-Glo luminescence, 48 h; series mostly up to 92.7 µM
# Method in brief: as §1
Structure (SMILES),Potency [1],Potency [2],Potency [3],Potency [4],Potency [5],Potency [6],Potency [7],Potency [8],Potency [9],outcome [10]
C[CH2][Hg][S]c1ccccc1C(=O)O,6.68 µM (active),0.841 µM (active),3.07 µM (active),2.37 µM (active),3.47 µM (active),4.73 µM (active),3.89 µM (active),4.73 µM (active),2.66 µM (active),–
CCCSP(=O)(OCC)SCCC,inactive,–,inactive,inactive,inactive,inactive,inactive,inactive,inactive,inactive
